Pf Dd2 inh: P. falciparum Dd2 growth inhibitors, primary screen, SYBR Green fluorescence, single dose replicates | 72 h; active compounds read low | activity change, % at 10 µM | 2.3% of 94,000 active | AID 1159554, 2015; in the data active = activity change below about -80%
C diff growth: C. difficile growth inhibitors, primary screen, HTS. AID 1259249, 2017. Clostridium difficile clinical isolate growth, OD600, 24 h; active compounds read low. 0.25% of 86,000 active. growth activity, negative = inhibition, % at 16 µg/mL (by protocol);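 active = mean growth activity at or below -80% and every replicate also at or below -80%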;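 note: 0% = DMSO wells and -100% = levofloxacin 16 µg/mL wells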
T cruzi growth: T. cruzi intracellular proliferation inhibitors, primary screen, cell-based, beta-gal Tulahuen parasites, NIH3T3 host, luminescence; AID 624255, 2012; T. cruzi beta-gal in NIH3T3, GalScreen luminescence, 90 h; 5.9% of 77,000 active; inhibition, % at 8.34 µM;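 active = mean inhibition above about 93%, with at least 55% of replicates each passing it, limit read from the data, passing the limit was not always enough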
* marks the source's active call; other numbers are inactive results; . = no result shown. In the library only some 6.7% were active in any assay of this set; here they are far more common.

SMILES	Pf Dd2 inh	C diff growth	T cruzi growth
C[C@@H]1CCCCO[C@H](CN(C)S(=O)(=O)c2cccs2)[C@H](C)CN([C@@H](C)CO)C(=O)c2cc(NC(=O)Nc3cccc4ccccc34)ccc2O1	-54	.	19
C[C@H]1CCCCO[C@@H](CN(C)S(=O)(=O)c2ccc(Cl)cc2)[C@@H](C)CN([C@@H](C)CO)C(=O)c2cc(N(C)C)ccc2O1	.	0	54
COc1ccc(S(=O)(=O)N(C)C[C@H]2OCCCC[C@H](C)Oc3ccc(NS(=O)(=O)c4cn(C)cn4)cc3C(=O)N([C@@H](C)CO)C[C@H]2C)cc1	-37	-2	45
C[C@@H]1CN([C@H](C)CO)C(=O)c2cccc(NC(=O)CCCCCC(=O)Nc3ccccc3N)c2O[C@@H]1CN(C)Cc1ccccc1	-78	-5	.
CC(C)CNC[C@@H]1[C@@H](c2ccccc2)[C@@H](CO)N1Cc1ccc(F)cc1	-91*	20	.
C[C@@H]1CCCCO[C@H](CN(C)C(=O)Nc2ccccc2)[C@H](C)CN([C@@H](C)CO)C(=O)c2cc(NS(=O)(=O)c3cccs3)ccc2O1	.	-5	66
CO[C@H]1CN(C)C(=O)c2ccc(NC(=O)C3CCCCC3)cc2OC[C@@H](C)N(Cc2nccs2)C[C@@H]1C	.	.	7
COc1ccc(S(=O)(=O)N(C)C[C@H]2Oc3ncc(/C=C/c4ccccc4)cc3C(=O)N([C@H](C)CO)C[C@@H]2C)cc1	-58	-2	.
O=C(C[C@@H]1CC[C@H](NS(=O)(=O)c2ccc(F)cc2)[C@@H](CO)O1)N1CCc2ccccc2C1	-4	-2	-14
COCC(=O)NC[C@H]1[C@@H](c2ccccc2)[C@@H](CO)N1C(C)=O	7	-2	-10
CN(C)C(=O)c1ccc(-c2ccc3c(c2)[C@H]2[C@H](CCN2C(=O)C2CCCCC2)[C@@H](CO)N3C)cc1	-64	14	.
COc1ccccc1NC(=O)N1CCCCN2[C@H](C1)[C@H](c1ccc(-c3cccc(F)c3)cc1)[C@@H]2CO	-4	28	90
COCC(=O)N1CCC2(CC1)CN(Cc1cccc(Cl)c1)[C@H](CO)c1[nH]c3cc(OC)ccc3c12	-71	1	.
COc1ccc(NC(=O)N(C)C[C@H]2Oc3c(NC(=O)CCCCCC(=O)Nc4ccccc4N)cccc3C(=O)N([C@@H](C)CO)C[C@H]2C)cc1	-89*	5	.
CCNC(=O)Nc1ccc2c(c1)C(=O)N(C)[C@H]1CC[C@H](CC(=O)Nc3ccccc3Cl)O[C@@H]1CO2	6	-7	-18
O=C(C[C@H]1CC[C@@H]2[C@H](COC[C@H](O)CN2Cc2ccccc2F)O1)N1CCc2ccccc2C1	-16	.	28
O=C(C[C@H]1CC[C@@H]2[C@H](COC[C@@H](O)CN2Cc2nccs2)O1)NCc1ccc(-c2ccccc2)cc1	-6	.	48
Cc1noc(C)c1NC(=O)Nc1ccc2c(c1)C(=O)N([C@H](C)CO)C[C@@H](C)[C@@H](CN(C)C(=O)Nc1ccc(C(F)(F)F)cc1)OCCCC[C@@H](C)O2	-87*	7	50
COCC(=O)Nc1ccc2c(c1)[C@H]1C[C@H](CC(=O)NCC3CC3)O[C@H](CO)[C@H]1O2	14	1	-10
C[C@@H]1CN([C@H](C)CO)C(=O)c2cc(NC(=O)Nc3cccc4ccccc34)ccc2O[C@@H](C)CCCCO[C@H]1CN(C)C(=O)Nc1ccc(C(F)(F)F)cc1	-59	-9	89
COc1ccc(CN(C)C[C@H]2OCCCC[C@@H](C)Oc3ccc(NC(=O)Nc4cccc5ccccc45)cc3C(=O)N([C@@H](C)CO)C[C@H]2C)cc1	-89*	-18	122
O=C1CN(Cc2ccc(F)cc2)C[C@@H]2[C@@H](c3ccc(Br)cc3)[C@H](CO)N12	-87*	4	.
COc1ccc(S(=O)(=O)N(C)C[C@H]2Oc3cc(C#CC4CCCCC4)ccc3S(=O)(=O)N([C@@H](C)CO)C[C@@H]2C)cc1	-50	.	57
O=C(C1CCCC1)N1CC(=O)N2[C@H](CO)[C@@H](c3ccc(-c4cccnc4)cc3)[C@@H]2C1	6	-2	.
COc1cccc(CN2CC3(C2)CN(C(=O)C2CC2)[C@H](CO)c2[nH]c4cc(OC)ccc4c23)c1	-35	-3	.
SMILES	Pf Dd2 inh	C diff growth	T cruzi growth
COc1ccc(S(=O)(=O)N(C)C[C@@H]2Oc3cc(C#CC4CCCCC4)ccc3S(=O)(=O)N([C@@H](C)CO)C[C@H]2C)cc1	-84*	.	24
C[C@@H]1CN([C@H](C)CO)C(=O)c2cc(NS(=O)(=O)c3ccccc3)ccc2O[C@@H](C)CCCCO[C@@H]1CN(C)C(=O)NC1CCCCC1	-66	9	90
C[C@@H]1CN([C@@H](C)CO)C(=O)c2cc(NC(=O)Nc3ccc4c(c3)OCO4)ccc2O[C@H]1CN(C)C(=O)Nc1ccccc1	-8	0	11
COc1ccc2c3c(n(C)c2c1)[C@@H](CO)N(C(=O)C1CCCC1)CC31CCN(C(=O)Nc2cccc(F)c2)CC1	-91*	0	.
COCC#Cc1ccc2c(c1)O[C@H](CN(C)Cc1ccc3c(c1)OCO3)[C@@H](C)CN([C@@H](C)CO)S2(=O)=O	-59	3	.
O=C(c1ccccc1F)N1CC(=O)N2[C@H](C1)[C@@H](c1ccc(-c3ccc(F)cc3)cc1)[C@@H]2CO	-89*	-9	.
C[C@@H]1CCCCO[C@@H](CN(C)C(=O)Nc2cccc3ccccc23)[C@@H](C)CN([C@H](C)CO)C(=O)c2cc(NC(=O)Cc3ccccc3)ccc2O1	-84*	19	-35
C[C@H](CO)N1C[C@H](C)[C@H](CN(C)C(=O)Nc2ccccc2)OCCCC[C@H](C)Oc2ccc(NC(=O)Nc3ccc(F)cc3)cc2C1=O	9	.	83
C[C@@H]1CCCCO[C@@H](CN(C)CC2CCCCC2)[C@H](C)CN([C@@H](C)CO)C(=O)c2cc(NC(=O)CCCCCC(=O)Nc3ccccc3N)ccc2O1	-81*	-2	67
O=C(C[C@@H]1C[C@@H]2c3cc(NC(=O)c4ccc5c(c4)OCO5)ccc3O[C@@H]2[C@H](CO)O1)NC1CCCCC1	24	.	40
C[C@@H]1CCCCO[C@H](CN(C)Cc2ccc(Cl)c(Cl)c2)[C@@H](C)CN([C@@H](C)CO)C(=O)c2cc(NC(=O)Nc3ccc(C(F)(F)F)cc3)ccc2O1	-86*	22	26
CN(C)C(=O)c1cccc(-c2ccc([C@@H]3[C@@H](CO)N4CCCCN(S(C)(=O)=O)C[C@H]34)cc2)c1	4	-5	-30
CCC(=O)N(C)C[C@@H]1Oc2cc(C#CCC(C)C)ccc2S(=O)(=O)N([C@@H](C)CO)C[C@H]1C	-13	-12	51
C[C@@H]1CCCCO[C@@H](CN(C)C(=O)C2CCCCC2)[C@@H](C)CN([C@H](C)CO)C(=O)c2cc(NC(=O)C3CCCCC3)ccc2O1	-70	7	46
